ATXN2 expr inh: inhibitors of ATXN2 expression; HEK-293 ATXN2-luciferase reporter, luminescence, 24 h; Potency, µM (series often up to 57 µM), for the others: top-dose activity change, negative = inhibition, most hits filed as inhibitors; 360,000 compounds, 0.72% hits; note: % is set by controls: 0 for no effect and ±100 for the full control effect; nearly all actives have a fitted effect of over 55% in size
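qHTS (up to 57 uM final) was run with 24 h compound exposure of reporter cells at 37 °C. Each well was multiplexed: SteadyGlo luminescence measured ATXN2-luciferase expression after a fluorogenic Gly-Phe-AFC viability readout (25 uM final).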
ATXN viability: reduces viability in counter-screen for ATXN expression inhibitors; S2 cells (HEK-293 line with an ATXN2-luciferase reporter) viability, CellTiter-Fluor protease fluorescence, 24 h; Potency, µM (highest dose often 56.7 µM), usual class: cytotoxic; 400,000 compounds, 0.49% hits; note: nearly all actives have a fitted effect of over 40% in size
Nrf2 ARE act: Nrf2 pathway activation | AREc32 ARE-luciferase reporter (MCF7-derived line), luminescence, 24 h | Potency, µM (series often up to 46.1 µM), for inactives: top-dose activation, actives largely listed as activators | 410,000 compounds, 0.31% hits; note: % of control where 0% means no effect; nearly all actives have a fitted effect of over 65% in size
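Reporter line AREc32 (ARE-Fluc), seeded overnight in OPTI-MEM with 5% FBS; compound pin-transferred, 24 hr at 37 deg C, 5% CO2; luminescent read-out.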
Nrf2 block: inhibitors of Nrf2 signaling. A549 ARE-Fluc reporter, luciferase luminescence, 18-24 h. Potency, µM (series often up to 46 µM), for inactives: at the highest dose activity change, negative = inhibition, usual class: inhibitors. 360,000 compounds, 2.1% hits; note: % is set by controls: 0 for no effect and ±100 for the full control effect; nearly all actives have a fitted effect of over 60% in size
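Two sequential reads on A549 ARE_Fluc cells exposed to compound for 18-24 h: a CellTiter-Fluor fluorescence read for viability, then a luciferase luminescence read for Nrf2/ARE activity.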
A549 viability: A549 cytotoxicity, counter-screen for Nrf2 inhibitors; A549 ARE-Fluc cells, CellTiter-Fluor viability, 18-24 h; Potency, µM (series often up to 46 µM), without a hit: at the top dose activity change, negative = cytotoxicity, actives largely listed as inhibitors; 390,000 compounds, 0.16% hits; AID 504648; note: % is set by controls: 0 for no effect and ±100 for the full control effect
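A549 ARE-Fluc cells in 5% FBS OPTI-MEM, 5000 cells/well, rested 2 h then exposed to compounds in concentration-response for 18-24 h at 37 °C. Viability by CellTiter-Fluor fluorescence (Ex 405/Em 525) after 30 min; luciferase luminescence (BugLite, 15 min, RT) read afterwards.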
Active calls of the source: *; i = inactive; ? = inconclusive; . = not tested or not shown; ! = not confirmed by another sample; [ ] = another dose, or the depositor's remark. Only some compounds are listed: those with a hit (about 2.9% of all), similar ones and a draw of the others. Calls come from the whole dose curve; as a rule, active = well fitted curve in the direction sought with a large enough effect; inconclusive = small, poorly fitted or top-dose-only effect, or another doubt; inactive = no such curve, though single readings can be large; an effect the other way counts as inactive or inconclusive. Potency is the fitted concentration of half-maximal effect.

SMILES	ATXN2 expr inh	ATXN viability	Nrf2 ARE act	Nrf2 block	A549 viability
CCOC(=O)c1ccc(N2C(=O)c3[nH]nc(-c4ccc(C)cc4)c3C2c2cccs2)cc1 (stereo unspecified)	?	?	-0.1%	23.1µM*	?
O=C1C(Cl)=C(NCCc2ccccc2)C(=O)c2ccccc21	31.6µM*	i	?	2.3%	-5.0%
O=C(O)COc1ccc(/C=N/n2cnc3scc(-c4cccs4)c3c2=O)cc1	-2.5%	i	3.9%	8.2%	4.6%
CCn1cc(S(=O)(=O)c2ccc(OC)cc2)c(=O)c2cc(F)c(N3CCC(C)CC3)cc21	.	.	0.1%	16.4µM*	0.2%
CN1CCN(c2ccc(NC(=O)c3ccc(Oc4ccccc4)cc3)cc2)CC1	-22.2%	i	9.4%	6.3%	-1.3%
CCCOc1ccc(C(=O)C(CN2CCOCC2)c2ccccc2)cc1 (stereo unspecified)	20µM*	?	?	-16.9%	-0.8%
O=C(CNc1cccc([N+](=O)[O-])c1)N/N=C/c1ccc([N+](=O)[O-])o1	?	i	10.9%	-9.2%	-9.6%
CCc1ccc(NC(=O)CCS(=O)(=O)c2ccc(Cl)cc2)cc1	.	?	2.0%	-28.3%	0.0%
Cc1ccc(Cn2c(=O)c3c(ncn3C)n(C)c2=O)cc1	-12.9%	.	0.1%	-5.8%	12.9%
COc1ccc(S(=O)(=O)N2CCOC2CNC(=O)C(=O)NCCc2c[nH]c3ccccc23)cc1 (stereo unspecified)	-18.4%	i	-0.3%	7.31µM*	-8.1%
C[C@@H](CN1C2=NC[C@H](Cc3ccccc3)N2C[C@H]1Cc1ccc(O)cc1)NC(=O)CCC1CCCCC1	28.2µM*	22.4µM*	-3.7%	3.2%	0.2%
CCn1c(=O)[nH]c2cc(C(=O)Nc3cc(C)cc(C)c3)ccc2c1=O	-14.4%	i	0.1%	16.4µM*	10.7%
CC(C)N1C/C(=C/c2cccnc2)C(=O)/C(=C/c2cccnc2)C1	-10.9%	?	?	4.8%	0.2%
Cc1ccc(Cl)cc1N1CCN(C(=O)COc2ccc(S(=O)(=O)NC(C)C)cc2)CC1	?	?	-0.5%	20.6µM*	-9.6%
O=C1C(NS(=O)(=O)c2cccs2)=C(N2CCN(c3cccc(Cl)c3)CC2)C(=O)c2ccccc21	-18.5%	i	8.6%	20.6µM*	?
O=C(c1ccc(Cn2c(=S)[nH]c3ccccc3c2=O)cc1)N1CCN(c2ccccn2)CC1	15.8µM*	i	0.4%	?	-15.1%
O=S(=O)(Nc1ccc(Cc2ccncc2)cc1)c1ccc(Cl)c(Cl)c1	-24.1%	i	2.2%	.	?
Cc1ccc(Oc2nc3c(c(=O)n(Cc4ccccc4Cl)c(=O)n3C)n2C)cc1C	0.7%	i	-0.5%	-2.4%	-2.7%
CCOC(=O)C(CC)n1nnc2sc(-c3ccccc3)cc2c1=O (stereo unspecified)	10.7%	i	6.2%	?	0.4%
COc1ccc(/C=C2\SC(=S)N(C(C)C(=O)NC3C=CS(=O)(=O)C3)C2=O)cc1 (stereo unspecified)	24.4%	i	?	5.7%	?
Cc1ccc(-n2nc3c(=O)n(C(C)C(=O)NCc4ccccc4C)nc(C)c3c2C)cc1 (stereo unspecified)	.	.	-0.8%	5.17µM*	-8.8%
Cc1ccc(CN(Cc2ccco2)C(=O)COc2ccc(C(C)C)cc2)cc1	.	.	-1.0%	18.4µM*	7.5%
Cc1cc(OCCCCOc2ccc(S(N)(=O)=O)c(C)c2)ccc1S(N)(=O)=O	.	i	9.1%	11.6µM*	-5.9%
COc1ccc(CN(C(=O)c2cccs2)C(C(=O)NC2CCCCC2)c2ccc3ncccc3c2)cc1 (stereo unspecified)	-12.5%	?	2.8%	-6.2%	-5.2%
COc1ccc(C[C@H]2CN3C(=NC[C@H]3Cc3ccccc3)N2CCNC(=O)c2ccc(C)c(Br)c2)cc1	?	28.2µM*	-5.5%	-27.3%	?
SMILES	ATXN2 expr inh	ATXN viability	Nrf2 ARE act	Nrf2 block	A549 viability
N#CCc1ccc(NC(=O)/C=C/c2ccc([N+](=O)[O-])o2)cc1	8.91µM*	12.6µM*	?	2.1%	?
C[n+]1ccc(/C=C/c2ccc(Br)cc2)cc1	-17.0%	?	11.1%	7.31µM*	?
COCCNc1nc2c(c(=O)n(C)c(=O)n2C)n1Cc1cccc(C(F)(F)F)c1	-9.2%	i	0.5%	16.4µM*	-19.9%
C=CCn1c(COc2ccccc2)nnc1SC(C)C(=O)N/N=C/c1cc(Cl)ccc1O (stereo unspecified)	14.1µM*	i	4.4%	14.7%	-1.3%
CC12CCC(C/C1=N\N=C1\NC(=O)/C(=C\c3cccc(Br)c3)S1)C2(C)C (stereo unspecified)	?	?	7.1%	18.4µM*	?
CC1=CC2C(C(O)CC3(C)C2CC(C)C32OCOC23COCO3)C2(C)C/C(=C\O)C(=O)C=C12 (stereo unspecified)	?	.	-2.6%	20.6µM*	?
Cc1ccc(C)c(S(=O)(=O)N2CCN(Cc3ccc(O)c4ncccc34)CC2)c1	8.91µM*	i	0.2%	-20.0%	-7.7%
Cc1sc(NC(=O)CSc2ncn(-c3ccccc3)n2)nc1-c1ccccc1	-1.8%	i	4.1%	11.6µM*	-6.7%
OCC1(Cc2cccc(C(F)(F)F)c2)CCN(Cc2cc3ccccc3o2)CC1	-21.6%	i	0.0%	-4.0%	-7.6%
CC(=O)Oc1ccc(CC(C(=O)O)N2C(=O)c3ccccc3C2=O)cc1 (stereo unspecified)	0.0%	i	-0.8%	-21.7%	-3.9%
Cc1ccc2nc3cc([N+](=O)[O-])cc([N+](=O)[O-])c3cc2c1	7.52µM*	7.94µM*	?	1.1%	-4.1%
CCOc1ccc(/C=C2/Sc3ccc(C(=O)N4CCOCC4)cc3N(C)C2=O)cc1OC	-15.1%	i	10.1%	?	-13.7%
COc1ccc(C2(CNC(=O)c3ccc(N)cc3)CCCC2)cc1	.	i	3.1%	3.1%	11.4%
CC(=O)N1CCc2cc(S(=O)(=O)NCCC(=O)N3CCc4ccccc4C3)ccc21	-9.3%	i	0.2%	13µM*	-15.8%
COc1ccc2[nH]cc(CCNC(=O)c3cnn(-c4ccccc4Cl)c3C3CCN(C(=O)OC(C)(C)C)CC3)c2c1	.	.	4.1%	?	?
CC[N+](C)(C)CC/C=C1/c2ccccc2Sc2ccc(Cl)cc21	-21.9%	i	-0.2%	-2.3%	-4.2%
N#Cc1ccccc1OCCCN1CCC(C(O)(c2ccccc2)c2ccccc2)CC1	?	?	5.1%	.	.
COc1ccc(CNc2nc3c(c(=O)n(Cc4ccc(Br)cc4)c(=O)n3C)n2C)cc1	-31.4%	i	-0.3%	18.4µM*	-24.9%
Cn1nc(C(=O)OCC(=O)NCc2ccc(Cl)cc2Cl)c2ccccc2c1=O	.	i	0.4%	.	.
COc1ccc2[nH]cc(CCNC(=O)c3cnn(-c4ccc(C)cc4)c3C3CCN(C(=O)OC(C)(C)C)CC3)c2c1	.	.	-1.0%	14.6µM*	-19.5%
CC1CCc2nc(NC(=O)c3ccco3)sc2C1 (stereo unspecified)	11.2µM*	i	5.7%	?	-1.2%
COc1cccc(CNc2nc(NCC3CC3)nc3ccsc23)c1OC	0.0%	15.8µM*	4.0%[9.22 µM]	.	.
O=C(Nc1ccc(Oc2cccc(C(F)(F)F)c2)nc1)c1cccs1	?	i	0.3%	16.4µM*	1.3%
O=C(NCCC1=CCCCC1)c1coc(=O)c(Br)c1	?	.	12.6µM*	?	-27.6%

Screening data (PubChem)
